Measurements: the OligoGym collection
Further: reference of the scale not given here.

What follows are sequences tested against CD48 (assay: pooled miR-30 sensor sort-seq; sequence = guide strand). Conditions: shRNA.
ATGTGTATCTCTATATCTCTGT gave a sensor-assay potency score (higher = more potent) of -0.19. In the case of TTGTTTGTAGTTCTCAGGCAGG, the sensor-assay potency score (higher = more potent) is reported as -0.932. TACTAGAAAACAACAAAGGGAT showed a sensor-assay potency score (higher = more potent) of -0.0806. Work on TTAGATTTTCTGGAATCCCATT yielded a sensor-assay potency score (higher = more potent) of -1.01. TAATTCAGCAGCATGCTTCTGG was tested, and the sensor-assay potency score (higher = more potent) was 0.539. With TTCTTGCTCATTCCCAGTCTTT the sensor-assay potency score (higher = more potent) was -1.11. Work on TCCCATTCTACAATCTTCTGGT yielded a sensor-assay potency score (higher = more potent) of -0.143. With TTCAGAGTCACGTTGCTGCCGG the sensor-assay potency score (higher = more potent) was -0.426. In the case of TTGATCTTCCATTCTTGCTCAT, the sensor-assay potency score (higher = more potent) is reported as 0.311.

The sequences below were run against CD58 in the same assay as above. Conditions: shRNA.
TTTGTTGGGAAAAACAGCTGAT showed a sensor-assay potency score (higher = more potent) of -0.0646. With TTGCTCCATAGGACAATCCCAT the sensor-assay potency score (higher = more potent) was -1.06. For TTACAAAAGTATCTACATCATC, the sensor-assay potency score (higher = more potent) was -0.687. TAAAATAATTTAGTTATGCTGT showed a sensor-assay potency score (higher = more potent) of -0.222. TATAAGTGCATATCTGTGTCTT gave a sensor-assay potency score (higher = more potent) of 0.724. For TTTCATACTCATCTTCATCTGA, the sensor-assay potency score (higher = more potent) was 0.555. ATATACAGCACAATACATGTTG was tested, and the sensor-assay potency score (higher = more potent) was 0.0974. For TTAAAATATATACTGGTTGAGT, the sensor-assay potency score (higher = more potent) was -0.467. With TTCTTCTTAAAGCAGCTGCTTC the sensor-assay potency score (higher = more potent) was -0.594. Work on TATACAGCACAATACATGTTGT yielded a sensor-assay potency score (higher = more potent) of -0.688. In the case of TTAAAAGATGAGAAAGCTCTGA, the sensor-assay potency score (higher = more potent) is reported as -0.214. Sequence TAAAGAAAGAACTTCATGGTAT has a sensor-assay potency score (higher = more potent) of 0.701. TTTAAAGGCACATTGCTTGGTA gave a sensor-assay potency score (higher = more potent) of 0.706. Work on TTATCCTTTTGTTTTTTCCATA yielded a sensor-assay potency score (higher = more potent) of -1.18. TAATAAGTTGATGACAGCCAAA was tested, and the sensor-assay potency score (higher = more potent) was -1.7. Work on TTCATATACAGCACAATACATG yielded a sensor-assay potency score (higher = more potent) of -1.42. With TACATGTTGTAATTACTGCTAA the sensor-assay potency score (higher = more potent) was -0.161. Sequence TAATGCTCTGGTATCATGCATT has a sensor-assay potency score (higher = more potent) of -0.599. With TAAAAGATGAGAAAGCTCTGAA the sensor-assay potency score (higher = more potent) was 0.844. TTGAGTTACGTTTACATTGCTC was tested, and the sensor-assay potency score (higher = more potent) was -0.143. TACAGCACAATACATGTTGTAA showed a sensor-assay potency score (higher = more potent) of -0.704. TTGTGGAAGATCATTTTCCATC was tested, and the sensor-assay potency score (higher = more potent) was -1.11. TTGTTTTTTCCATAGGACCTCT was tested, and the sensor-assay potency score (higher = more potent) was -0.0433.

The sequences below were run against CD86 in the same assay as above. Conditions: shRNA.
Work on TAAGCTTGAATCTTCAGAGGAG yielded a sensor-assay potency score (higher = more potent) of 0.681. For TTGTGAAGTCTCAGGGTCCAAC, the sensor-assay potency score (higher = more potent) was -1.21. Sequence TTTATGTACACATTTTCTGTTA has a sensor-assay potency score (higher = more potent) of -0.664. TAGAATTAGACAGAAAACCATC gave a sensor-assay potency score (higher = more potent) of -0.951. In the case of TGATACATTGATACAAGCCCTT, the sensor-assay potency score (higher = more potent) is reported as -0.31. In the case of ATTGAAATAAGCTTGAATCTTC, the sensor-assay potency score (higher = more potent) is reported as 0.247. With TTTTCTCTTTTCTTGGTCTGTT the sensor-assay potency score (higher = more potent) was -0.104. With TACTATTTCAGGTTGACTGAAG the sensor-assay potency score (higher = more potent) was -0.445.
